# Assay results taken from PubChem BioAssay AID1159580 (chemical genetic matrix, 2015).
# Several values for one entry are separate records, joined by “and”; a condition that tells them apart may be missing. Identical values can stand only once. The campaign covered roughly 5,500 compounds. About 2,000 (36%) were called active. Another 18% or so got no clear call; they are omitted. Rule as the data show it: active = normalized growth mostly below about 0.91 (no sharp cut-off); inconclusive = no clear call, values can overlap the other calls; inactive = mostly above about 0.92. The list shows a part of the results.
# Assay: chemical genetic growth profiling, strain panel (AID 1159580);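 also: tested at 20 µM; growth read once vehicle control cultures reached saturation at 30 °C; 1 = growth at the plate median or of vehicle wells; lower values mean less growth of the strain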
# Conditions: S. cerevisiae deletion strains, growth OD
structure (smiles),measurement,setting,value
C/C1=C/CC(C)(C)/C=C/C/C(C)=C/CC1,normalized growth,"locus YAL021C, strain ccr4, stronger effect = lower value",1.04 (inactive)
same,normalized growth,"locus YAL026C, strain drs2, stronger effect = lower value",0.983 (inactive)
same,normalized growth,"locus YAL030W, strain snc1, stronger effect = lower value",0.99 (inactive)
same,normalized growth,"locus YBL061C, strain skt5, stronger effect = lower value",0.985 (inactive)
same,normalized growth,"locus YBR009C, strain hhf1, stronger effect = lower value",0.983 (inactive)
same,normalized growth,"locus YBR021W, strain FUR4, stronger effect = lower value",0.95 (inactive)
same,normalized growth,"locus YBR023C, strain chs3, stronger effect = lower value",0.99 (inactive)
same,normalized growth,"locus YBR171W, strain sec66, stronger effect = lower value",0.953 (inactive)
same,normalized growth,"locus YBR229C, strain ROT2, stronger effect = lower value",1.03 (inactive)
same,normalized growth,"locus YBR231C, strain swc5, stronger effect = lower value",0.977 (inactive)
same,normalized growth,"locus YBR279W, strain paf1, stronger effect = lower value",0.999 (inactive)
same,normalized growth,"locus YCL011C, strain gbp2, stronger effect = lower value",1.02 (inactive)
same,normalized growth,"locus YCL016C, strain dcc1, stronger effect = lower value",1.01 (inactive)
same,normalized growth,"locus YCL029C, strain bik1, stronger effect = lower value",1.03 (inactive)
same,normalized growth,"locus YCL061C, strain MRC1, stronger effect = lower value",0.988 (inactive)
same,normalized growth,"locus YCL069W, strain vba3, stronger effect = lower value",0.991 (inactive)
same,normalized growth,"locus YCR088W, strain abp1, stronger effect = lower value",0.981 (inactive)
same,normalized growth,"locus YDL005C, strain med2, stronger effect = lower value",0.966 (inactive)
same,normalized growth,"locus YDL035C, strain GPR1, stronger effect = lower value",0.91 (inactive)
same,normalized growth,"locus YDL040C, strain nat1, stronger effect = lower value",0.987 (inactive)
same,normalized growth,"locus YDL074C, strain BRE1, stronger effect = lower value",0.769 (active)
same,normalized growth,"locus YDL101C, strain DUN1, stronger effect = lower value",1.01 (inactive)
same,normalized growth,"locus YDL185W, strain tfp1, stronger effect = lower value",1 (inactive)
same,normalized growth,"locus YDL192W, strain arf1, stronger effect = lower value",0.988 (inactive)
same,normalized growth,"locus YDR001C, strain nth1, stronger effect = lower value",0.985 (inactive)
same,normalized growth,"locus YDR069C, strain doa4, stronger effect = lower value",0.989 (inactive)
same,normalized growth,"locus YDR101C, strain arx1, stronger effect = lower value",0.991 (inactive)
same,normalized growth,"locus YDR137W, strain rgp1, stronger effect = lower value",0.973 (inactive)
same,normalized growth,"locus YDR159W, strain sac3, stronger effect = lower value",0.975 (inactive)
same,normalized growth,"locus YDR162C, strain NBP2, stronger effect = lower value",0.611 (active)
same,normalized growth,"locus YDR195W, strain ref2",0.951 (inactive)
same,normalized growth,"locus YDR297W, strain sur2, stronger effect = lower value",0.988 (inactive)
same,normalized growth,"locus YDR318W, strain mcm21, stronger effect = lower value",1.01 (inactive)
same,normalized growth,"locus YDR334W, strain swr1, stronger effect = lower value",0.981 (inactive)
same,normalized growth,"locus YDR335W, strain msn5, stronger effect = lower value",0.998 (inactive)
same,normalized growth,"locus YDR388W, stronger effect = lower value",0.998 (inactive)
same,normalized growth,"locus YDR392W, strain spt3, stronger effect = lower value",0.961 (inactive)
same,normalized growth,"locus YDR502C, strain sam2, stronger effect = lower value",0.983 (inactive)
same,normalized growth,"locus YEL003W, strain gim4, stronger effect = lower value",0.983 (inactive)
same,normalized growth,"locus YEL037C, strain rad23, stronger effect = lower value",0.984 (inactive)
same,normalized growth,"locus YEL061C, strain CIN8 (second series), stronger effect = lower value",0.982 (inactive)
same,normalized growth,"locus YEL061C, strain CIN8, stronger effect = lower value",0.988 (inactive)
same,normalized growth,"locus YER015W, strain faa2, stronger effect = lower value",1 (inactive)
same,normalized growth,"locus YER016W, strain bim1, stronger effect = lower value",0.987 (inactive)
same,normalized growth,"locus YER110C, stronger effect = lower value",1.01 (inactive)
same,normalized growth,"locus YER111C, strain swi4, stronger effect = lower value",0.968 (inactive)
same,normalized growth,"locus YER155C, strain BEM2 (second series), stronger effect = lower value",1.01 (inactive)
same,normalized growth,"locus YER155C, strain BEM2, stronger effect = lower value",1 (inactive)
same,normalized growth,"locus YER167W, strain BCK2, stronger effect = lower value",0.98 (inactive)
same,normalized growth,"locus YFR010W, strain ubp6, stronger effect = lower value",0.978 (inactive)
same,normalized growth,"locus YGL078C, strain dbp3, stronger effect = lower value",0.985 (inactive)
same,normalized growth,"locus YGL086W, strain mad1, stronger effect = lower value",1 (inactive)
same,normalized growth,"locus YGL167C, strain pmr1, stronger effect = lower value",0.977 (inactive)
same,normalized growth,"locus YGL173C, strain kem1, stronger effect = lower value",0.96 (inactive)
same,normalized growth,"locus YGL227W, strain vid30, stronger effect = lower value",0.978 (inactive)
same,normalized growth,"locus YGL240W, strain doc1, stronger effect = lower value",0.956 (inactive)
same,normalized growth,"locus YGL248W, strain PDE1, stronger effect = lower value",1.01 (inactive)
same,normalized growth,"locus YGL253W, strain hxk2, stronger effect = lower value",0.957 (inactive)
same,normalized growth,"locus YGR135W, strain pre9, stronger effect = lower value",0.967 (inactive)
same,normalized growth,"locus YGR229C, strain SMI1, stronger effect = lower value",0.389 (active)
same,normalized growth,"locus YGR252W, strain gcn5, stronger effect = lower value",1.01 (inactive)
same,normalized growth,"locus YHR013C, strain ard1, stronger effect = lower value",1 (inactive)
same,normalized growth,"locus YHR027C, strain rpn1, stronger effect = lower value",0.97 (inactive)
same,normalized growth,"locus YHR030C, strain SLT2, stronger effect = lower value",0.85 (active) and 1.03 (inactive)
same,normalized growth,"locus YHR079C, strain IRE1 (second series), stronger effect = lower value",1.01 (inactive)
same,normalized growth,"locus YHR079C, strain IRE1, stronger effect = lower value",1.02 (inactive)
same,normalized growth,"locus YHR094C, strain hxt1, stronger effect = lower value",1.01 (inactive)
same,normalized growth,"locus YHR129C, strain ARP1, stronger effect = lower value",1.01 (inactive)
same,normalized growth,"locus YHR142W, strain chs7, stronger effect = lower value",1 (inactive)
same,normalized growth,"locus YHR200W, strain rpn10, stronger effect = lower value",1.01 (inactive)
same,normalized growth,"locus YIL066C, strain RNR3, stronger effect = lower value",1.01 (inactive)
same,normalized growth,"locus YIL073C, strain SPO22, stronger effect = lower value",0.95 (inactive)
same,normalized growth,"locus YIL125W, strain kgd1, stronger effect = lower value",0.991 (inactive)
same,normalized growth,"locus YIR030C, strain dcg1, stronger effect = lower value",1 (inactive)
same,normalized growth,"locus YJL092W, strain hpr5, stronger effect = lower value",0.988 (inactive)
same,normalized growth,"locus YJL095W, strain BCK1 (second series), stronger effect = lower value",1 (inactive)
same,normalized growth,"locus YJL095W, strain BCK1, stronger effect = lower value",0.831 (inactive) and 1.06 (inactive)
same,normalized growth,"locus YJL115W, strain asf1, stronger effect = lower value",0.988 (inactive)
same,normalized growth,"locus YJL129C, strain trk1, stronger effect = lower value",0.981 (inactive)
same,normalized growth,"locus YJL134W, strain LCB3, stronger effect = lower value",1 (inactive)
same,normalized growth,"locus YJL154C, strain vps35, stronger effect = lower value",0.981 (inactive)
same,normalized growth,"locus YJL164C, strain tpk1, stronger effect = lower value",1.01 (inactive)
same,normalized growth,"locus YJL166W, strain qcr8, stronger effect = lower value",0.985 (inactive)
same,normalized growth,"locus YJL168C, strain set2, stronger effect = lower value",1.02 (inactive)
same,normalized growth,"locus YJL187C, strain SWE1 (second series), stronger effect = lower value",0.976 (inactive)
same,normalized growth,"locus YJR043C, strain POL32, stronger effect = lower value",0.964 (inactive)
